Test results published in PubChem BioAssay AID1159580 (chemical genetic matrix, 2015).
Values joined by “and” are separate entries in the source; they are usually repeats but may differ in a detail not shown here. Identical values can stand only once. Out of some 5,500 compounds screened, about 2,000 (36%) were called active. About 18% were inconclusive and are not listed. Rule as the data show it: active = normalized growth mostly below about 0.91 (no sharp cut-off); inconclusive = no clear call, values can overlap the other calls; inactive = mostly above about 0.92. The list shows a part of the results.

Assay: chemical genetic growth profiling, strain panel (AID 1159580);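 also: tested at 20 µM; growth read once vehicle control cultures reached saturation at 30 °C; 1 = growth at the plate median or of vehicle wells; lower values mean less growth of the strain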
Settings: growth OD

Measured: normalized growth

CCN(CC)CCOC(=O)c1ccc(N)cc1
inactive: S. cerevisiae deletion strains, locus YJR075W, strain HOC1, hits give low values 1.07 | S. cerevisiae deletion strains, locus YKL009W, strain mrt4, hits give low values 0.978 | S. cerevisiae deletion strains, locus YKL068W, hits give low values 0.987 | S. cerevisiae deletion strains, locus YKL085W, strain MDH1 (second series), hits give low values 0.981 | S. cerevisiae deletion strains, locus YKL085W, strain MDH1, hits give low values 0.981 | S. cerevisiae deletion strains, locus YKL160W, strain elf1, hits give low values 1.01 | S. cerevisiae deletion strains, locus YKL190W, strain CNB1, hits give low values 1.01 | S. cerevisiae deletion strains, locus YKR001C, strain vps1, hits give low values 0.986 | S. cerevisiae deletion strains, locus YKR026C, strain gcn3, hits give low values 0.99 | S. cerevisiae deletion strains, locus YKR091W, strain srl3, hits give low values 0.988 | S. cerevisiae deletion strains, locus YLL001W, strain dnm1, hits give low values 1.02 | S. cerevisiae deletion strains, locus YLL026W, hits give low values 1 | S. cerevisiae deletion strains, locus YLL041C, strain sdh2, hits give low values 0.987 | S. cerevisiae deletion strains, locus YLR027C, strain aat2, hits give low values 0.994 | S. cerevisiae deletion strains, locus YLR039C, strain RIC1, hits give low values 1.03 | S. cerevisiae deletion strains, locus YLR058C, strain SHM2, hits give low values 1.01 | S. cerevisiae deletion strains, locus YLR102C, strain apc9, hits give low values 0.986 | S. cerevisiae deletion strains, locus YLR113W, strain HOG1, hits give low values 1.02 | S. cerevisiae deletion strains, locus YLR221C, strain rsa3, hits give low values 0.958 | S. cerevisiae deletion strains, locus YLR258W, strain gsy2, hits give low values 0.975 | S. cerevisiae deletion strains, locus YLR262C, strain YPT6 (second series), hits give low values 0.991 | S. cerevisiae deletion strains, locus YLR262C, strain YPT6, hits give low values 1.04 | S. cerevisiae deletion strains, locus YLR268W, strain sec22, hits give low values 0.959 | S. cerevisiae deletion strains, locus YLR320W, strain mms22, hits give low values 0.969 | S. cerevisiae deletion strains, locus YLR330W, strain CHS5, hits give low values 1.01 | S. cerevisiae deletion strains, locus YLR342W, strain FKS1 (second series), hits give low values 1 | S. cerevisiae deletion strains, locus YLR342W, strain FKS1, hits give low values 1.02 | S. cerevisiae deletion strains, locus YLR357W, strain rsc2, hits give low values 0.955 | S. cerevisiae deletion strains, locus YLR370C, strain arc18, hits give low values 1.01 | S. cerevisiae deletion strains, locus YLR371W, strain rom2, hits give low values 0.992 | S. cerevisiae deletion strains, locus YLR384C, strain iki3, hits give low values 0.991 | S. cerevisiae deletion strains, locus YLR418C, strain cdc73, hits give low values 0.975 | S. cerevisiae deletion strains, locus YML016C, strain PPZ1, hits give low values 1.01 | S. cerevisiae deletion strains, locus YML032C, strain rad52, hits give low values 0.99 | S. cerevisiae deletion strains, locus YML120C, strain ndi1, hits give low values 0.989 | S. cerevisiae deletion strains, locus YML124C, strain tub3, hits give low values 0.995 | S. cerevisiae deletion strains, locus YMR058W, strain fet3, hits give low values 0.983 | S. cerevisiae deletion strains, locus YMR078C, strain ctf18, hits give low values 0.992 | S. cerevisiae deletion strains, locus YMR125W, strain sto1, hits give low values 0.962 | S. cerevisiae deletion strains, locus YMR129W, hits give low values 0.982 | S. cerevisiae deletion strains, locus YMR205C, strain PFK2, hits give low values 1 | S. cerevisiae deletion strains, locus YMR223W, strain ubp8, hits give low values 0.997 | S. cerevisiae deletion strains, locus YMR231W, strain pep5, hits give low values 0.997 | S. cerevisiae deletion strains, locus YMR263W, strain SAP30, hits give low values 1.01 and 0.982 | S. cerevisiae deletion strains, locus YMR307W, strain GAS1, hits give low values 0.975 and 0.992 | S. cerevisiae deletion strains, locus YNL067W, strain RPL9B, hits give low values 1.01 | S. cerevisiae deletion strains, locus YNL071W, strain lat1, hits give low values 0.966 | S. cerevisiae deletion strains, locus YNL128W, strain TEP1, hits give low values 1.01 | S. cerevisiae deletion strains, locus YNL153C, strain GIM3, hits give low values 1.01 and 0.998 | S. cerevisiae deletion strains, locus YNL175C, strain NOP13, hits give low values 0.991 | S. cerevisiae deletion strains, locus YNL183C, strain NPR1, hits give low values 1 | S. cerevisiae deletion strains, locus YNL197C, strain WHI3, hits give low values 0.986 | S. cerevisiae deletion strains, locus YNL209W, strain ssb2, hits give low values 0.975 | S. cerevisiae deletion strains, locus YNL224C, strain SQS1, hits give low values 0.998 | S. cerevisiae deletion strains, locus YNL233W, strain BNI4, hits give low values 1.01 | S. cerevisiae deletion strains, locus YNL248C, strain rpa49, hits give low values 0.938 | S. cerevisiae deletion strains, locus YNL250W, strain rad50, hits give low values 0.986 | S. cerevisiae deletion strains, locus YNL271C, strain bni1, hits give low values 0.985 | S. cerevisiae deletion strains, locus YNL298W, strain CLA4, hits give low values 0.99 | S. cerevisiae deletion strains, locus YNL307C, strain MCK1, hits give low values 0.986 | S. cerevisiae deletion strains, locus YNL322C, strain KRE1 (second series), hits give low values 0.986 | S. cerevisiae deletion strains, locus YNL322C, strain KRE1, hits give low values 1 and 0.981 | S. cerevisiae deletion strains, locus YNR049C, strain mso1, hits give low values 0.975 | S. cerevisiae deletion strains, locus YNR052C, strain pop2, hits give low values 0.988 | S. cerevisiae deletion strains, locus YOL006C, strain TOP1, hits give low values 1.04 | S. cerevisiae deletion strains, locus YOL012C, strain htz1 0.92 | S. cerevisiae deletion strains, locus YOL147C, strain pex11, hits give low values 0.988 | S. cerevisiae deletion strains, locus YOR001W, strain rrp6, hits give low values 1.01 | S. cerevisiae deletion strains, locus YOR061W, strain CKA2, hits give low values 1.01 | S. cerevisiae deletion strains, locus YOR069W, strain VPS5, hits give low values 1.01 | S. cerevisiae deletion strains, locus YOR070C, strain gyp1, hits give low values 0.996 | S. cerevisiae deletion strains, locus YOR080W, strain dia2, hits give low values 0.996 | S. cerevisiae deletion strains, locus YOR083W, strain WHI5 (second series), hits give low values 0.979 | S. cerevisiae deletion strains, locus YOR083W, strain WHI5, hits give low values 1 | S. cerevisiae deletion strains, locus YOR106W, strain vam3, hits give low values 1.02 | S. cerevisiae deletion strains, locus YOR136W, strain idh2, hits give low values 0.996 | S. cerevisiae deletion strains, locus YOR144C, strain elg1, hits give low values 0.994 | S. cerevisiae deletion strains, locus YOR184W, strain ser1, hits give low values 0.991 | S. cerevisiae deletion strains, locus YOR231W, strain MKK1, hits give low values 1.02 | S. cerevisiae deletion strains, locus YOR265W, strain rbl2, hits give low values 0.985 | S. cerevisiae deletion strains, locus YOR270C, strain vph1, hits give low values 0.983 | S. cerevisiae deletion strains, locus YOR290C, strain snf2, hits give low values 0.946 | S. cerevisiae deletion strains, locus YOR316C, strain cot1, hits give low values 0.992 | S. cerevisiae deletion strains, locus YPL051W, strain arl3, hits give low values 0.997 | S. cerevisiae deletion strains, locus YPL055C, strain LGE1, hits give low values 1.03 | S. cerevisiae deletion strains, locus YPL078C, strain atp4, hits give low values 1.02 | S. cerevisiae deletion strains, locus YPL106C, strain sse1, hits give low values 0.929 | S. cerevisiae deletion strains, locus YPL240C, strain hsp82, hits give low values 0.991 | S. cerevisiae deletion strains, locus YPL241C, strain CIN2, hits give low values 0.993 | S. cerevisiae deletion strains, locus YPL256C, strain CLN2, hits give low values 1.04 | S. cerevisiae deletion strains, locus YPR119W, strain clb2, hits give low values 0.986 | S. cerevisiae deletion strains, locus YPR141C, strain kar3, hits give low values 0.989 | S. cerevisiae deletion strains, locus YPR163C, strain tif3, hits give low values 0.994 | S. cerevisiae deletion strains, locus YPR167C, strain met16, hits give low values 0.991 | S. cerevisiae deletion strains, strain wtn01, hits give low values 0.996 | S. cerevisiae strains, strain wild type, hits give low values 1.01
